Laboratory results taken from PubChem BioAssay (NCATS).
The source made the active and inactive calls. Calls come from the whole dose curve; as a rule, active = well fitted curve in the direction sought with a large enough effect; inconclusive = small, poorly fitted or top-dose-only effect, or another doubt; inactive = no such curve, though single readings can be large or run the other way.

Molecular target: Thyrotropin receptor (Homo sapiens) (UniProt P16473)
Test: qHTS Assay for Antagonists of the Thyroid Stimulating Hormone Receptor (AID 488980)
Conditions: TSHR-expressing cells, cAMP antagonist read-out; series mostly up to 57.5 µM
Text: TSH is an alpha/beta heterodimeric glycoprotein hormone secreted from the anterior pituitary gland which belongs to the glycoprotein hormone family. The actions of TSH are mediated by a seven-transmembrane receptor, which upon TSH binding couples preferentially to the G-alpha (s) protein (Gs), resulting in activation of adenylate cyclase and increase in cyclic adenosine 3', 5' monophosphate (cAMP). The TSH receptor (THSR) is mainly expressed in thyroid follicular cells and regulates their growth and function. This cell based assay was conducted on a TSHR transfected HEK 293 cell line, measuring cAMP stimulation using antibody-based Homogeneous Time Resolved Fluorescence (HTRF).
Our goal is to identify small molecules that will inhibit (antagonize) the thyroid-stimulating hormone receptor (TSHR), a member of the 7 transmembrane-spanning receptor (7TMR) family of cell surface receptors. TSHR-mediated hyperthyroidism is important in thyroid pathology. The development of small molecule antagonists of TSHR may lead to therapeutic approaches for TSHR-mediated hyperthyroidism caused by constitutively activating mutations or stimulating auto-antibodies associated with Graves' disease. Graves' disease is the leading cause of hyperthyroidism and is caused by autoantibodies that stimulate TSHR (TsAbs) causing thyroid growth and unregulated overproduction of thyroid hormones and existing treatments have liabilities (agranulocytosis). In addition, TSHRs are known to be expressed in multiple extrathyroidal tissues including bone, brain, kidney, testis, fat and cells of the immune system but the role of the TSHR in these tissues is not clear. Therefore, TSHR antagonists/inverse agonists could be used as probes of extrathyroidal TSHR function. Finally, TSHR inverse agonists, which are a subclass of antagonists that inhibit agonist-independent (or basal or constitutive) TSHR signaling, could be used to inhibit TSH-independent signaling in patients with recurrent or metastatic thyroid cancer who are receiving thyroid hormone to suppress TSH.
An anti cAMP antibody contains a fluorescent cryptate tag (excitation 337 nm; emission 620 nm) and the acceptor is cAMP-d2 (excitation 620 nm; emission 665 nm). When antibody and cAMP-d2 interact and are excited by a 337 nm light, a FRET occurs resulting in emission at 665 nm. The assay is competition between cAMP-d2 and cAMP (from the cell lysate). The homogeneous protocol allows for one step dispense after stimulation that is automation friendly.
Step, Parameter, Value, Description
1, Cells, 3 uL, 2000 TSHR freshly harvested cells/well 1536 TC treated White solid bottom plate (Cells resuspended in 10 mM HEPES buffered HBSS and 70 uM RO 20-1724)
2, Compound, 23 nL, Libraries and controls
3, Compound, 1 uL, EC80 TSH (4 nM final)
5, Reagent, 2 uL, cAMP antibody diluted 1:20 in lysis buffer
6, Time, 30 minutes, Room temperature
7, Detector, HTRF settings, Viewlux

Chain of Thyrotropin receptor (Homo sapiens) (P16473 whole entry, looked up): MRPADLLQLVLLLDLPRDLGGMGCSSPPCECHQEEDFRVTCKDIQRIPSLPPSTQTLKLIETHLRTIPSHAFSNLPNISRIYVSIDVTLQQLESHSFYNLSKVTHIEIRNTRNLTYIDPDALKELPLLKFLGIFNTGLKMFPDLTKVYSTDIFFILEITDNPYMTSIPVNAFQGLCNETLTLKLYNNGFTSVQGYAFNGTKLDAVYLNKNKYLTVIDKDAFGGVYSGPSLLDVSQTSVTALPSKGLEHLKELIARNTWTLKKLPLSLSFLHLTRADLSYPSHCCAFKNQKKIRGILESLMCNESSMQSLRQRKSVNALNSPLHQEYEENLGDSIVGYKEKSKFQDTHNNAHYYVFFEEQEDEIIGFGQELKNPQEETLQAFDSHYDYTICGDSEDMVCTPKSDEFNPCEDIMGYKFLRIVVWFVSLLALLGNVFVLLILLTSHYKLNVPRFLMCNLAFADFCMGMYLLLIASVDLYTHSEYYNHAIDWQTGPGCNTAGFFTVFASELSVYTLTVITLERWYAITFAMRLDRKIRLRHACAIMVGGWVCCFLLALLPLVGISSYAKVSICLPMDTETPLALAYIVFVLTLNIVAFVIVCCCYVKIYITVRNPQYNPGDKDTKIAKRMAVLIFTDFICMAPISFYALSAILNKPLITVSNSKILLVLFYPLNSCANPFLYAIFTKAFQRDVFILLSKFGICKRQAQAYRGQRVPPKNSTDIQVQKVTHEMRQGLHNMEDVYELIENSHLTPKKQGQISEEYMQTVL

Compound	outcome
Brc1c(Br)c(Br)c2n[nH]nc2c1Br	inactive
O=c1[nH]c2cc([N+](=O)[O-])c([N+](=O)[O-])cc2[nH]c1=O	inactive
O=C(Nc1cccc(C(=O)Nc2ccc(S(=O)(=O)O)c3cc(S(=O)(=O)O)cc(S(=O)(=O)O)c23)c1)Nc1cccc(C(=O)Nc2ccc(S(=O)(=O)O)c3cc(S(=O)(=O)O)cc(S(=O)(=O)O)c23)c1	inactive
O=C(c1cc(O)c(O)c([N+](=O)[O-])c1)c1ccccc1F	inactive
O=C(O)c1cc(=O)c2ccccc2[nH]1	inactive
NCCCCCCCCCCN	inactive
C[C@@H](CN1CCC(Cc2ccccc2)CC1)[C@@H](O)c1ccc(O)cc1	inactive
O=C(O)CC[C@@H](C(=O)O)N1C(=O)c2ccccc2C1=O	inactive
NC[C@@H]1O[C@H](C23CC4CC(CC(C4)C2)C3)Cc2c1ccc(O)c2O	inactive
CN1CCc2cccc3c2C1Cc1ccc(O)c(O)c1-3 (stereo not given)	inactive
CCCCC/C=C\CC(O)/C=C/c1cccc(CC(O)CCCCO)n1 (stereo not given)	inactive
COc1ccccc1N1CCN(CCCCNS(=O)(=O)c2cccc3c(N(C)C)cccc23)CC1	inactive
CC(=O)SCC[N+](C)(C)C	inactive
Cn1cc(C2=C(c3ccc(Cl)cc3Cl)C(=O)NC2=O)c2ccccc21	inactive
COc1cc2nc(N3CCN(C(=O)OCc4ccccc4)C(C(=O)NC(C)(C)C)C3)nc(N)c2cc1OC (stereo not given)	inactive
NC(=O)C(=O)O	inactive
COc1ccc(NC(=O)/C=C/c2ccc(Cl)cc2)cc1	inactive
CN(C)c1ccc(/C=C2\C(=O)Nc3ccccc32)cc1	inactive
N#C/C(=C\c1ccc(O)c(O)c1)C(=O)c1ccc(O)c(O)c1	inactive
CCCn1c(=O)c2[nH]c(-c3ccc(OCC(=O)NCCN)cc3)nc2n(CCC)c1=O	inactive

Compound	outcome
O=S(=O)(c1cccc2c(I)cccc12)N1CCCNCC1	inactive
Ic1ccc(N2CCN(Cc3c[nH]c4ncccc34)CC2)cc1	inactive
CC(C)NC[C@H](O)COc1cccc2[nH]ccc12	inactive
O=c1[nH]c2cc(Cl)c(Cl)cc2[nH]c1=O	inactive
CCCN(CC1CC1)c1nc(C)nc(Nc2c(Cl)cc(Cl)cc2Cl)c1Cl	inactive
O=C1O/C(=C/Br)CCC1c1cccc2ccccc12 (stereo not given)	inactive
CC(COc1ccc(/C=C/c2ccccc2)cc1)[N+](C)(C)C (stereo not given)	inactive
O=C(O)c1cc(=O)c2c(Cl)cc(Cl)cc2[nH]1	inactive
CC(=O)N[C@H](C(=O)O)C(C)(C)SN=O	inactive
O=C(O)c1cc([N+](=O)[O-])ccc1NCCCc1ccccc1	inactive
O=C(O)CNC(=O)C(CS)Cc1ccccc1 (stereo not given)	inactive
Fc1ccc(C(OCCCc2cnc[nH]2)c2ccc(F)cc2)cc1	inactive
Clc1ccc(N2CCN(Cc3c[nH]c4ncccc34)CC2)cc1	inactive
C=C/C(C)=C/[C@@]1(C)SC(=O)C(C)=C1O	inactive
NCCCCC(=O)O	inactive
NO	inactive
COc1cc(C(O)CO)ccc1OS(=O)(=O)O (stereo not given)	inactive
CN1CCc2cc(O)c(O)cc2C(c2ccccc2)C1 (stereo not given)	inactive
Cc1cc(NC(=O)Nc2ccc3c(ccn3C)c2)sn1	inactive
CC(C)(C=O)Cc1cc(C(C)(C)C)c(O)c(C(C)(C)C)c1	inactive
